Assay outcomes from PubChem.
The full list was thinned out, with hits kept by preference.
VDR inh = Inhibitors of the vitamin D receptor (VDR): qHTS | VDR-SRC2-3 peptide fluorescence polarization, 2 h | Potency, µM, without a hit: max response, negative = inhibition, most hits filed as inhibitors | 400,000 tested, 0.93% active | AID 504847, 2011; note: % is set by controls: 0 for no effect and ±100 for the full control effect
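After 23 nl compound addition and a short centrifugation, plates sat for 2 hours at ambient temperature; polarization of fluorescence then indicated loss of VDR binding to peptide SRC2-3.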
ALOX12 inh = Primary qHTS assay for inhibitors of human arachidonate 12S-lipoxygenase (ALOX12): Round 2; Polyunsaturated fatty acid lipoxygenase ALOX12 (Homo sapiens), P18054; purified 12hLO, xylenol orange hydroperoxide absorbance; Potency, µM (titrated, usually from 108 µM), for the others: top-dose activity change, negative = inhibition, actives largely listed as inhibitors; 580,000 tested, 1.1% active; AID 1671190, 2021; note: % is set by controls: 0 for no effect and ±100 for the full control effect
Target sequence (P18054 whole entry, looked up): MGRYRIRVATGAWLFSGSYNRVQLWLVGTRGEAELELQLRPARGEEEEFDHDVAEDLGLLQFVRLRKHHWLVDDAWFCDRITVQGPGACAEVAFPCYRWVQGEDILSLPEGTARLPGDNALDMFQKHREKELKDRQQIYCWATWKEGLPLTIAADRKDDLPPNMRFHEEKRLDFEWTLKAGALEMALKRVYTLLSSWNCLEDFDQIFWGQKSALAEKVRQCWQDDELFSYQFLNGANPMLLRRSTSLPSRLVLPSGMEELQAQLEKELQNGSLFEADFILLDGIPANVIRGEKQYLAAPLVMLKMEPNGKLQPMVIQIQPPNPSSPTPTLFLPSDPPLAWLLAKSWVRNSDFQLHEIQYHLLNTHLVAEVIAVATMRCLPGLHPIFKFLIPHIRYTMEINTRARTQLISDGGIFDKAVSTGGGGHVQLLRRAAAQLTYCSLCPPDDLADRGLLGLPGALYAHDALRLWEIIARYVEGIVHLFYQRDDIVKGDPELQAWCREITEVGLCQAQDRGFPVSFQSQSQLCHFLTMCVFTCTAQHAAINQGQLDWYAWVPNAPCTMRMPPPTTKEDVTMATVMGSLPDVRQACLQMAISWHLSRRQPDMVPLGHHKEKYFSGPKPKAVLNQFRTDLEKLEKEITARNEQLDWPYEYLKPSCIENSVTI
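Purified human 12hLO at 150 nM in 25 mM Hepes, 0.01% Triton X-100, pH 7.0, preincubated 15 min at room temperature with compound. Reaction started with 40 uM arachidonic acid, 30 min at room temperature. Hydroperoxide measured by Fe-xylenol orange, 573/405 nm absorbance ratio.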
G9a inh = qHTS Assay for Inhibitors of Histone Lysine Methyltransferase G9a. G9a H3K9 monomethylation, AlphaScreen, 2 h. Potency, µM (highest dose often 102 µM), without a hit: at the highest dose activity, negative = inhibition, usual class: inhibitors. Histone-lysine N-methyltransferase EHMT2 (Homo sapiens), Q96KQ7. 350,000 tested, 8.8% active; note: % is set by controls: 0 for no effect and ±100 for the full control effect; nearly all actives have a fitted effect of over 75% in size
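G9a (20 nM) preincubated 15 min RT with compounds, then 500 nM biotinylated H3K9 peptide and 20 uM SAM added; 2 h RT reaction. Monomethyl-H3K9 product detected by AlphaScreen with anti-H3K9me1 antibody, streptavidin donor and anti-rabbit IgG acceptor beads.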
Sfp inh = qHTS Assay for Inhibitors of Bacillus subtilis Sfp phosphopantetheinyl transferase (PPTase) | 4'-phosphopantetheinyl transferase ffp (Bacillus subtilis), Q9F4F7 | Biochemical Sfp PPTase activity, qHTS | Potency, µM, inactives show largest response in the series, negative = inhibition, actives largely listed as inhibitors | 310,000 tested, 3.5% active;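 note: the enzyme is Sfp with the accession as filed and its product quenches rhodamine fluorescence; 0% = enzyme reaction without inhibitor and -100% = no enzyme wells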
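Fluorescence-quenching assay: 15 nM Sfp-PPTase preincubated 15 min at room temperature with compound, then 5 uM rhodamine-CoA and 12.5 uM BHQ-2-labelled YbbR peptide added. Fluorescence (ex 525/em 598 nm) read at start and after 30 min; difference gives rate.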
GRP78 ERSR act = qHTS for Inducers of the Endoplasmic Reticulum Stress Response (ERSR) in Human Glioma: qHTS; U87-MG GRP78 promoter luciferase reporter, 16 h; Potency, µM, without a hit: at the top dose activation, actives largely listed as activators; 420,000 tested, 0.02% active; note: series mostly up to about 76 µM; % of control where 0% means no effect; nearly all actives have a fitted effect of over 35% in size
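Stably transfected U87-MG glioma cells carrying a GRP78-based luciferase sensor; 16 h compound incubation. Luminescence end-point read 10 min after Bright-Glo addition at room temperature.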
Numbers without * were called inactive; [ ] = remark or other dose. Calls come from the whole dose curve; as a rule, active = well fitted curve in the direction sought with a large enough effect; inconclusive = small, poorly fitted or top-dose-only effect, or another doubt; inactive = no such curve, though single readings can be large; an effect the other way counts as inactive or inconclusive. Potency is the fitted concentration of half-maximal effect.

Results for CCNc1c2c(nc3ccccc13)CC(C)(C)CC2=O ?
VDR inh: -15%; ALOX12 inh: 5%; G9a inh: 5.6µM*; Sfp inh: -23%; GRP78 ERSR act: -7%

How did O=S1CCN(c2nc(C3CC3)nc3sc4c(c23)CCCC4)CC1 do in these assays?
ALOX12 inh: 12%

How did O=C(C1CCCCC1)N1CCCC(c2nc3c(nnn3Cc3ccccc3)c(=O)[nH]2)C1 (centres undefined) do in these assays?
VDR inh: 6%; ALOX12 inh: 1%; G9a inh: 29%; Sfp inh: -7%; GRP78 ERSR act: -2%

How did CC(C)Oc1cccc(C(=O)NC(=S)Nc2ccc3c4c(cccc24)CC3)c1 do in these assays?
VDR inh: -21%; ALOX12 inh: 18µM*; G9a inh: inconclusive; Sfp inh: -9%; GRP78 ERSR act: -4%

Results for Cc1ccc(-c2noc(C3CCCN(S(=O)(=O)c4ccc5ccccc5c4)C3)n2)o1 (centres undefined) ?
VDR inh: 6%; ALOX12 inh: inconclusive; G9a inh: 35µM*; Sfp inh: -18%; GRP78 ERSR act: 0%

What do the screens show for `CCOc1cccc2sc(N(CCN(C)C)C(=O)c3ccc4c(c3)OCCO4)nc12`?
VDR inh: -15%; ALOX12 inh: inconclusive; G9a inh: -47%; Sfp inh: -6%; GRP78 ERSR act: -7%

What do the screens show for `Cc1nn(CCC(=O)NNC(=S)Nc2ccc([N+](=O)[O-])cc2)c(C)c1[N+](=O)[O-]`?
VDR inh: -7%; ALOX12 inh: -12%; G9a inh: 8.9µM*; Sfp inh: -15%; GRP78 ERSR act: -4%

What do the screens show for `O=C1NN(c2ccccc2)C(=O)/C1=C\c1ccccc1`?
VDR inh: inconclusive; ALOX12 inh: inconclusive; G9a inh: 40µM*; Sfp inh: -25%; GRP78 ERSR act: -7%

What do the screens show for `NC(=O)CC(NC(=O)c1cccc(Br)c1)c1ccc(N2CCC(N3CCCCC3)CC2)c([N+](=O)[O-])c1` (centres undefined)?
VDR inh: -18%; ALOX12 inh: -2%; G9a inh: 45µM*; Sfp inh: 10%; GRP78 ERSR act: -3%

Results for Cc1ccc(NC(=O)N2CCN(S(=O)(=O)c3cc4c(cc3Cl)NC(=O)C(C)O4)CC2)cc1C (centres undefined) ?
ALOX12 inh: -32%

What do the screens show for `O=C(/C=C/c1ccco1)NC(=S)NNC(=O)c1ccco1`?
VDR inh: -7%; ALOX12 inh: -11%; G9a inh: 11µM*; Sfp inh: -6%; GRP78 ERSR act: 0%

Results for CCOC(=O)C(=Cc1ccc(-n2ccnc2)cc1)C(=O)OCC ?
VDR inh: inconclusive; ALOX12 inh: -12%; G9a inh: 45µM*; Sfp inh: -29%; GRP78 ERSR act: -15%

Results for CCCCOc1ccc(C2/C(=C(/O)c3ccc4c(c3)CC(C)O4)C(=O)C(=O)N2CCCN2CCOCC2)cc1OC (centres undefined) ?
VDR inh: -8%; ALOX12 inh: inconclusive; G9a inh: 56µM*; Sfp inh: 5%; GRP78 ERSR act: -1%

What do the screens show for `COc1ccc(NC(=O)c2c(-n3cnnn3)sc(C)c2C)cc1Cl`?
ALOX12 inh: 7%

How did O=C(NCC1CCCCC1)c1ccc2c(c1)N(S(=O)(=O)c1ccccc1)CC2 do in these assays?
ALOX12 inh: 7%

How did Cc1cc(=O)n2c3ccccc3n(CC(O)CN3CCN(c4ccccc4)CC3)c2c1C#N (centres undefined) do in these assays?
ALOX12 inh: 28%

Results for COc1ccc(NC(=O)c2ccccc2SC)c(OC)c1 ?
VDR inh: -11%; ALOX12 inh: 0%; G9a inh: 18µM*; Sfp inh: 11%; GRP78 ERSR act: 0%

Results for COc1ncccc1CNC(=O)c1ccc2c(c1)CCC(=O)N2 ?
ALOX12 inh: 25%

How did COc1ccc(C(=O)NC(=S)Nc2cc(C)ccn2)cc1[N+](=O)[O-] do in these assays?
VDR inh: -15%; ALOX12 inh: -6%; G9a inh: 2.8µM*; Sfp inh: -9%; GRP78 ERSR act: -1%

Results for CC(Sc1nnc(N)s1)c1ccccc1Cl (centres undefined) ?
VDR inh: 6%; ALOX12 inh: 16%[57.4 µM]; G9a inh: 40µM*; Sfp inh: 17%; GRP78 ERSR act: -2%

What do the screens show for `C=CCN1C(=O)COc2ccc(NC(=O)c3cc(=O)c4c(C)cc(C)cc4o3)cc21`?
ALOX12 inh: -19%

Results for CCOc1ccc(OCCC(=O)NNC(=O)c2cc(OC)c(OC)c(OC)c2)cc1 ?
VDR inh: -10%; ALOX12 inh: 1%; G9a inh: 79µM*; GRP78 ERSR act: -5%

Results for CCOc1cc(/C=C/C(=O)c2ccc(Cl)cc2)cc(Cl)c1O ?
ALOX12 inh: 7.9µM*

Results for O[C@@H]1C[C@@H](c2nc(Cc3ccc(F)cc3Cl)no2)N(Cc2ccco2)C1 ?
ALOX12 inh: 25µM*

Results for CC(C)n1ncc2c(C(=O)Nc3ccccc3F)c3c(nc21)CCC3 ?
ALOX12 inh: 8%

How did CN(Cc1ccccc1)C(=O)c1ccc(CSc2nc3cccnc3n2Cc2ccccc2F)cc1 do in these assays?
VDR inh: 0%; ALOX12 inh: inconclusive; G9a inh: 4.5µM*; GRP78 ERSR act: -2%

Results for COc1ccccc1N1CCN(C(=O)c2cc(-c3ccccc3)on2)CC1 ?
VDR inh: -5%; ALOX12 inh: 6%; G9a inh: 16%[59 µM]; Sfp inh: 14%; GRP78 ERSR act: 2%

What do the screens show for `Cc1sc(N)nc1-c1c(C)n(C)c2ccccc12`?
VDR inh: -5%; ALOX12 inh: inconclusive; G9a inh: 45µM*; Sfp inh: -5%; GRP78 ERSR act: -4%

How did Cc1ccc(S(=O)(=O)Nc2c(C)nn(C)c2C)cc1 do in these assays?
VDR inh: 19%; ALOX12 inh: 0%; G9a inh: 2%; Sfp inh: 17%; GRP78 ERSR act: -1%

How did COc1ccc(/C=C/C(=O)OCC(=O)Nc2ccc(S(N)(=O)=O)cc2)cc1OC do in these assays?
VDR inh: 4%; ALOX12 inh: 0%; G9a inh: 6%; Sfp inh: 6%; GRP78 ERSR act: -6%

What do the screens show for `CCc1cccc(C)c1NC(=O)CCS(=O)(=O)c1ccc2c(c1)oc(=O)n2C`?
VDR inh: -12%; ALOX12 inh: inconclusive; G9a inh: 10µM*; GRP78 ERSR act: -2%

Results for COc1ccc(CC(=O)NC2CCCc3c2[nH]c2c(Cl)cccc32)cc1OC (centres undefined) ?
ALOX12 inh: -10%

Results for CCOC(=O)c1c(C)[nH]c(N=Nc2ccc(C)cc2)c1C ?
VDR inh: 0%; ALOX12 inh: 2%; G9a inh: inconclusive; Sfp inh: 20µM*; GRP78 ERSR act: 8%

What do the screens show for `CCOC(=O)C1CCN(Cc2ccc(OC)c(C)c2OC)CC1`?
VDR inh: 25%; ALOX12 inh: inconclusive; G9a inh: inconclusive; Sfp inh: 0%; GRP78 ERSR act: -6%
